Drawing on PubChem BioAssay (NCI), this text covers growth for 36 compounds.

Structures are written as SMILES. About 83,000 compounds went through this panel and 20% of them were active in at least one assay; those are over-represented in the sample as a whole.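 Values shown are percent growth following 48 h exposure of cells in 96-well plates to a single concentration of compound; below 10 was considered active.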 Calls of active or inactive are those of the source.

In this assay the test system is HL-60(TB) leukemia. The assay is described as follows: NCI-60 one-dose screen, 48 h (100 = growth as untreated, 0 = no growth, -100 = all killed). To be noted: 10 µM unless noted.
In the case of `Cc1n[nH]c(C)c1-c1c(C)n[nH]c1C`, the growth is -6.88% (active). The value for `Clc1cc(Cl)c(Cl)c(-c2nnc(SCc3ccncc3Br)o2)c1` was 88.8% (inactive).

For `CCc1nc(N)nc(N)c1C#CC(C)c1cc(-c2ccnc(C)c2)c2oc(C)nc2c1` (stereo unspecified), the growth was -42.4% (active). As for `CC(C)(C)c1cc(/C=N\NC(=O)/C=C/C=C/c2ccc3c(c2)OCO3)c(O)c(C(C)(C)C)c1`, the figure is 84.1% (inactive); as for `CC(C)(C)c1ccc(OCCCCCCCN2CCNCC2)cc1`, -40.7% (active). As for `COC1=CC(c2ccc[nH]2)=N/C1=C\c1[nH]c(C)c(CC(=O)OCc2ccccc2)c1C`, the figure is -29.2% (active); as for `Nc1c(C(=O)Nc2ccccc2)sc2nc3c(cc12)CCCC3`, 15.5% (inactive). For the compound `C=CC(=O)N1CN(C(=O)C=C)CN(C(=O)C=C)C1`, the growth was 25.3% (inactive). As for `Nc1cccc2c1CN(C1CCC(=O)NC1=O)C2=O` (stereo unspecified), the figure is 105% (inactive); as for `CC(C)(C)c1cc(Br)cc(C(C)(C)C)c1O`, 94.1% (inactive); as for `CC/C=C\C[C@H]1CC=C2C(=O)C=C[C@@H]2CC=CCCCC(=O)O[C@@H](CCCCC)CC=C2C(=O)C=C[C@@H]2CC=CCCCC(=O)O[C@@H](CCCCC)CC=C2C(=O)C=C[C@@H]2CC=CCCCC(=O)O[C@@H](CCCCC)CC=C2C(=O)C=C[C@@H]2CC=CCCCC(=O)O1`, -15.3% [7.9 µM] (active). Take `CN1CCN(Cc2ccc(NC(=O)c3cncc(C#Cc4cnc(N)c5ccc(C#N)cc45)c3)cc2C(F)(F)F)CC1`: the growth is -17% (active). The value for `COc1cc(/C=C/C(=O)c2cccs2)ccc1OCc1ccc(Cl)nc1` was 72.6% (inactive); that for `O=c1[nH]c2ccccc2n2cc3cccnc3c12` was 87.5% (inactive). As for `COc1cc(-c2cc(-c3ccc(C)cc3)nc3nc(N)[nH]c(=O)c23)ccc1Oc1ccnc2cc(Cl)ccc12`, the figure is 56.2% (inactive).

Regarding `Cc1ccc(C(=O)COc2cccc(/C=C3\Oc4ccccc4C3=O)c2)cc1`, the growth is 78.7% (inactive). As for `CCN(CC)CCOc1ccc(C2=C(c3ccccc3)CCc3cc(OC)ccc32)cc1`, the figure is -54.4% (active); as for `COc1ccc(-c2ccccc2)cc1-c1c(Nc2cc(Cl)cc(Cl)c2O)c(=O)c1=O`, -29.8% (active). As for `C#CC#CC#CC#CC#CC#CC#CC#CC[C@H]1OC[C@H](COC(=O)O[C@@H](C(=O)O[C@H]2C[C@@]3(O)[C@@H](OC(=O)c4ccccc4)[C@@H]4[C@]5(OC(C)=O)CO[C@@H]5C[C@H](O)[C@@]4(C)C(=O)[C@H](OC(C)=O)C(=C2C)C3(C)C)[C@@H](NC(=O)c2ccccc2)c2ccccc2)O1`, the figure is 11.3% (inactive); as for `C=C1CC[C@@H]2C(C)(C)[C@@H](O)CC[C@@]2(C)[C@@H]1COc1ccc2ccc(=O)oc2c1`, 69.1% (inactive). For the compound `CN=C(N)N/N=C(\c1ccccc1)c1ccc(Br)cc1`, the growth was -52.5% (active). The value for `CCC(CC)(N(CC(=O)O)CC(=O)O)C(CC)(CC)N(CC(=O)O)CC(=O)O` was 79.1% (inactive); that for `CCCN1[C@@H]2CC[C@H]1/C(=C\c1ccc(OC)c(OC)c1)C(=O)/C2=C/c1ccc(OC)c(OC)c1` was 20.5% (inactive); that for `Cc1cc2c(cc1C)[n+](Cc1ccc3ccccc3n1)cn2Cc1ccc2ccccc2n1` was -49.8% (active). As for `CCCCCCOc1ccc(C(=N)N(CCCC)CCCC)c2ccccc12`, the figure is -49.6% (active); as for `C=CCOC(=O)C1=C(C)N(CC)C(=O)N(CC)C1c1c(Cl)n(C)c2ccccc12` (stereo unspecified), 96.9% (inactive). As for `Nc1nc2cc(O)ccc2n2cc3c(F)cccc3c12`, the figure is 21.7% (inactive); as for `O=c1oc2c3ccc4cnccc4c3[nH]c2c2ccccc12`, 27.1% (inactive). With `N#Cc1c(NC(=O)c2cccs2)[n+]([O-])c2ccc(F)cc2[n+]1[O-]`, the growth was 91.6% (inactive).

For the compound `O=C1c2cccc3cccc(c23)C(=O)N1C/C=C/c1ccc2c3c(cccc13)C(=O)N(CCO)C2=O`, the growth is 94.2% (inactive).

As to `CC1OC2CC(=O)OC2C2=C1C(=O)c1c(O)c3c(c(O)c1C2=O)C1CC(O)C3(O)C(C)O1` (stereo unspecified), the growth was -26.7% (active). As for `CCOc1ccc(C(CN2CCOCC2)C(C)=O)cc1OC` (stereo unspecified), the figure is 84.7% (inactive). As for `O=C(COc1ccc(/C=C2\CSc3ccccc3C2=O)cc1)c1ccc(Cl)cc1`, the figure is 80% (inactive). In the case of `CC(C)N(C(=O)c1ccccc1)C(C)C`, the growth was 100% (inactive).

Take `Cn1c(C(=O)c2cccc3ccccc23)nc2ccccc21`: the growth is 3.94% (active). Turning to `COc1ccc2nc3ccccc3c(NCc3ccc(Cl)cc3)c2c1`, the growth was -64.5% (active).
